According to PubChem BioAssay AID1903 (Southern Research Specialized Biocontainment Screening …, 2009):
“And” between values parts separate entries of the source, which are not always exact repeats. Identical values can stand only once. Out of some 310,000 compounds screened, about 1,200 (0.39%) were called active. No rule for the calls is given here. Not all results are given here. Measured potencies and affinities stand elsewhere.

Target: Large T antigen (Simian virus 40) (UniProt P03070)
Test: SV40 large T antigen inhibitors, biochemical (AID 1903)
Conditions: SV40 large T antigen ATPase/helicase inhibition assay; at 20 µM; active compounds read high

Large T antigen (Simian virus 40), sequence (P03070 whole entry, looked up): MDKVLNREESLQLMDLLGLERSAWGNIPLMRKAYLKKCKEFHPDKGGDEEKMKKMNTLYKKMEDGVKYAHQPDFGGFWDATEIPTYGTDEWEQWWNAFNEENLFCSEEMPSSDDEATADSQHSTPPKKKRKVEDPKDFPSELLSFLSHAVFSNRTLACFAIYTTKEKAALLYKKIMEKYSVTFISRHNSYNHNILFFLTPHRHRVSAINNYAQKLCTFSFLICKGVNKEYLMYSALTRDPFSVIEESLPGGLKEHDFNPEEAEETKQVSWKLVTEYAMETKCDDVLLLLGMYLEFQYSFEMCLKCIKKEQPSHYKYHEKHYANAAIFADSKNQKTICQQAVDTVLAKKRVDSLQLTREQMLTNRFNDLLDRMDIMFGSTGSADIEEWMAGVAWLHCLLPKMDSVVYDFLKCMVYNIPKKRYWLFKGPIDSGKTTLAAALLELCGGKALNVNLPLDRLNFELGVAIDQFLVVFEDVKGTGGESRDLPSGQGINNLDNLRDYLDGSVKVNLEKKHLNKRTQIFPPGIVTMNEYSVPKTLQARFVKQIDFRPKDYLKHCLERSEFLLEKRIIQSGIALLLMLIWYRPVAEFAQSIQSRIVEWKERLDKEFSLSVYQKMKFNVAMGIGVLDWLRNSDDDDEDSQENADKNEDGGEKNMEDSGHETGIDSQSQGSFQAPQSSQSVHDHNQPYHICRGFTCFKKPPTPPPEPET

inhibition, inactive:
COc1ccc(C(C2C(=O)CC(C)(C)CC2=O)C2C(=O)CC(C)(C)CC2=O)cc1 25.9%, COc1ccc(C2CC(=O)C=C(O)C2)cc1 (configuration not stated) 6.5%, CC(=O)N(Cc1cccc(Br)c1)c1ccc(N2CCOCC2)c(Cl)c1 9.14%, Cn1c(COc2ccc3ccccc3c2)nnc1SCC(N)=O -1.72%, NC(=O)c1cc2ccc(O)cc2oc1=Nc1ccccc1 36.3%, Cc1cccc(N=c2oc3cc(O)ccc3cc2C(N)=O)c1 22.6%, CN(C)/C=N/c1c(C#N)cnn1-c1ccccc1 9.99%, CN(CC(=O)Nc1ccc(Cl)c(C(F)(F)F)c1)C(=O)C1CCC1 17.7%, Cc1ccsc1/C=N/N=C/c1sccc1C -8.78%, Cc1ccc(N=Cc2sccc2C)cc1C 3.36%, Cn1c(N)c(S(=O)(=O)N2CCCC2)c(=O)n(C)c1=O 8.94%, CCOc1ccccc1NC(=O)C1CCN(c2ccc(S(=O)(=O)N3CCCC3)cc2)CC1 5.71%, NC(=O)c1cc2cc(Br)ccc2oc1=NCc1ccccc1 -0.91%, CC(=NCc1ccccc1)C1=C(O)COC1=O 5.76%, O=C(CCSc1ccc(Cl)cc1)N1CCN(c2ncccn2)CC1 0.35%, CCn1cc(CN2CCC(C(=O)Nc3ccc(Oc4ccccc4F)cc3)CC2)c(C)n1 10.4%, COc1ccc2c(COC(=O)CCS(=O)(=O)c3ccc(C)cc3)cc(=O)oc2c1 6.52%, CCCC(=O)Oc1ccc2c(C)cc(=O)oc2c1 18.6%, COc1cc(C(C)=O)ccc1OCC(O)CN1CCN(c2c(C)cccc2C)CC1 (configuration not stated) -5.73%, OCCOc1ccc(C2=NCCO2)cc1 -2.82%, CCN1CCN(CC(=O)Nc2ccc3c(c2)OCO3)C(=O)C1=O 3.32%, COc1ccc(Nc2cc3n(c(=O)n2)CCc2cc(OC)c(OC)cc2-3)cc1 10.4%, CCN(CC)c1ccc(Nc2cc3n(c(=O)n2)CCc2cc(OC)c(OC)cc2-3)cc1 31.5%, CCOc1ccc(N2C(=O)/C(=C/c3ccccn3)SC2=S)cc1 9.29%, COc1ccc(N2CCN(C(=O)CCc3ccc(S(=O)(=O)NC(C)C)cc3)CC2)cc1 11.6%, CC(C)CC(=O)Nc1ccnn1C1CCN(C(=O)c2ccc(F)cc2Cl)CC1 0.42%, O=C(NNC(=O)c1ccco1)c1ccc(NS(=O)(=O)c2cccs2)cc1 9.88%, COc1ccc(NC(=O)c2sc(SCc3ccccc3)nc2N)cc1 1.41%, COc1ccc(NC(=O)c2sc(SC)nc2N)cc1 3.33%, CC(=O)Nc1ccc2nc(CN3CCN(CC=C(C)C)C(CCO)C3)ccc2c1 (configuration not stated) 5.4%, COc1ccc(C(=O)NNC(=O)C(=O)NC(C)c2ccccc2)cc1OC (configuration not stated) -0.06%, O=C(O)c1ccc2c(c1)C(c1ccccc1)OC2=O (configuration not stated) 11%, COc1ccccc1CC(=O)Nc1ccc(-c2nnc(-c3ccco3)o2)cc1 5.22%, CCOc1ccc(CCNC(=O)c2cccc(S(=O)(=O)N3CCCC3)c2)cc1OCC 2.19%, Cc1cc(=O)oc2cc(O)ccc12 17.8%, COc1ccc2c(c1)c(=O)oc1cc(O)ccc12 10.3%, O=c1cc(O)c2ccc(O)cc2o1 4.04%, COc1ccc2c(c1)oc(=O)c1ccccc12 2.39%, Clc1ccccc1N1CCN(Cc2c[nH]c3ccccc23)CC1 1.73%, O=C(Cn1nnc(-c2ccccc2)n1)Nc1ccccc1N1CCOCC1 -3.12%, COC(=O)c1ccc2c(c1)C(C)(C)C(/C=C/c1ccccc1O)=[N+]2C 21.7%, C[N+]1=C(/C=C/Nc2ccccc2Cl)C(C)(C)c2ccccc21 21.8%, O=C(NC1CCCCC1)c1sc(=S)n2c1[nH]c(=O)c1ccccc12 6.27%, O=C(NCc1ccco1)c1sc(=S)n2c1[nH]c(=O)c1ccccc12 23.2%, Cc1ccc(N(C(=O)c2csnn2)C(C(=O)NC2CCCCC2)c2ccccn2)cc1C (configuration not stated) 4.41%, CCCCC[n+]1cccc2c3ccccc3ccc21 5.51%, CCCCCCCCCC[n+]1cccc2c3ccccc3ccc21 23.8%, [O-][n+]1c2ccccc2cc2ccccc21 3.6%, Cc1ccc2ccccc2[n+]1CCCS(=O)(=O)[O-] 5.88%, CN(C)C(=O)c1ccc(-c2nnc(NCc3ccccc3)c3ccccc23)cc1 17.7%, CCOC(=O)c1c(S(=O)(=O)NCC(=O)Nc2ccc(F)cc2)c(C)n(C)c1C 2.6%, CCOc1ccccc1NC(=O)Cn1c(=O)c(OCC)nc2cnccc21 13.5%, COc1ccc(Br)cc1C1CC(=O)N2CN(Cc3ccccc3)CSC2=C1C#N (configuration not stated) 35% and 18.8%, CN1CSC2=C(C#N)C(c3cccc(OCc4ccccc4)c3)CC(=O)N2C1 (configuration not stated) 43.1%, COc1ccc2ccccc2c1C1CC(=O)N2CN(C)CSC2=C1C#N (configuration not stated) 28.9%, COc1ccc(C2CC(=O)N3CN(c4ccccc4F)CSC3=C2C#N)cc1OC (configuration not stated) 51.3%, Cc1cccc(C(=O)N2CC3(C)CC2CC(C)(C)C3)c1 (configuration not stated) 3.07%, O=C(c1cccc([N+](=O)[O-])c1)c1ccc2c(c1)OCCOCCOCCOCCO2 7.91%, Cc1cccc(N2CCN(C(=O)CCCn3c(=O)c4cccn4c4cccnc43)CC2)c1C 9.66%, CCN1CCN(C(=O)C2=CC(c3ccc(C)cc3)=NS(=O)(=O)N2C)CC1 16.5%, CCN1C(=O)N[C@@H](CCc2ccccc2)[C@@H](C(=O)OC)[C@H]1C 23.2%, COc1cccc(NC(=O)CSCC(=O)Nc2ccccc2)c1 13.8%
